Measured values: PubChem BioAssay (EPA / NIEHS)
Active and inactive are the calls of the source. How the source made its calls: active means hit-call score of the fitted dose curve at least 0.9, where 1 is the maximum; inactive means score below 0.9.

What follows are compounds tested on UDP glucuronosyltransferase (UGT1A1), UGT1A1 (gene 54658) (assay: LTEA_HepaRG_UGT1A1: Life Technologies and Expression Analysis (LTEA) Assay for UDP glucuronosyltransferase (UGT1A1) using HepaRG (AID 2283538)). Conditions: mRNA level, 48 h; actives raise or lower the signal.
How it was run: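 Differentiated human HepaRG cells in serum-free induction medium were exposed in duplicate for 48 h to eight half-log concentrations up to 100 uM in 0.5% DMSO. UGT1A1 mRNA was quantified by TaqMan qRT-PCR, normalized to ACTB, GAPDH and POLR2A, and fitted bidirectionally against DMSO.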

AC50, active:
COc1cccc(-c2ccc(/C=C\CN3CCCCCC3)cc2Cl)c1 83.4 µM
CC[C@H]1CC[C@H](NCc2cc3c(cc2OC)[C@H]2C[C@H]2C(=O)N3C)[C@H](c2ccccc2)N1 19 µM
Fc1ccccc1[C@@H](F)COC1CCC(Nc2ncnc3[nH]ncc23)CC1 (stereo not given in full) 68 µM
CCN(C(=O)c1cc(C)cc(OC[C@H](C)Nc2ccncc2)c1)C(C)C 6.7 µM
CNS(=O)(=O)c1cc(C(=O)N2CCC(CCN3C4CCC3CC(n3c(C)nc5ccccc53)C4)(c3cccc(F)c3)CC2)c(Cl)cc1F (stereo not given) 9.92 µM
CN(C)c1ccc(Cc2ccc(N(C)C)cc2)cc1 11.5 µM
CC(=O)c1ccc2c(c1)[C@H](NC(=O)c1ccc(F)cc1)[C@@H](O)C(C)(C)O2 22.6 µM
COc1ccc2sc(C(=O)Nc3nnn[nH]3)c(OC(C)C)c2c1 12.9 µM
CCc1cc(SCc2sc(-c3ccc(C(F)(F)F)cc3)nc2CN2CCN(c3ccc(OC)cc3)CC2)ccc1OCC(=O)O 7.28 µM
CCOc1cccc(-n2cc(C(=O)N3CCN(c4cc(C(=O)O)c5ccccc5c4)CC3)nc2-c2ccc(C)cc2)c1 75.9 µM
COCCOc1cc2cc(C(=O)NC3CCN(C(C)C)CC3)n(CC(=O)Nc3ccc(Cl)cn3)c2cn1 82.2 µM

outcome, inactive:
CCCCCCCCO
CNCc1ccc(NC(=O)c2c[nH]c3c2C(=O)CCC3)cc1
O=c1[nH]c2ccc(S(=O)CCN3CCC(Cc4ccc(F)cc4)CC3)cc2o1 (stereo not given)
CCOC(=O)c1ccc(C2CCC(NC[C@H](O)COc3ccc(O)c(NS(C)(=O)=O)c3)CC2)cc1 (stereo not given in full)
Cc1ccc(O)cc1
CC(C)CCO
CCCCC(CC)COC(=O)CCCCCCCCC(=O)OCC(CC)CCCC (stereo not given)
CCNc1ccccc1
CCn1nc(Cc2ccccc2)cc1C1CCN(C[C@H]2C[C@H](N(C)[C@@H](C(=O)O)C(C)C)C[C@@H]2c2cccc(F)c2)CC1
CC(C)CCCCCCOC(=O)c1ccc(C(=O)OCCCCCCC(C)C)c(C(=O)OCCCCCCC(C)C)c1
CC(C)=CCC/C(C)=C/CO
O=C(O)CCN(C1(C(=O)NO)CCCC1)S(=O)(=O)c1ccc(Oc2ccc(F)cc2)cc1
Cc1ccc(N)cc1O
CCCC(=O)OCC
CC1=CC(=O)CC(C)(C)C1
COC(=O)CC(=O)OC
CCCCC(CC)COC(=O)c1ccc(C(=O)OCC(CC)CCCC)cc1 (stereo not given)
Cc1c(-c2cccnc2)c2ccccc2n1CCCCC(=O)O
CCOC(=O)COc1ccc2c(c1)CC(NCC(O)c1cccc(Cl)c1)CC2 (stereo not given)

Each compound was assayed on UDP glucuronosyltransferase (UGT1A6), UGT1A6 (gene 54578) (assay: LTEA_HepaRG_UGT1A6: Life Technologies and Expression Analysis (LTEA) Assay for UDP glucuronosyltransferase (UGT1A6) using HepaRG (AID 2283539)). Conditions: mRNA level, 48 h; actives raise or lower the signal.
How it was run: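 HepaRG, 48 h post-plating switch to serum-free induction medium; chemical 48 h, 100 uM top, half-log x8, duplicate, 0.5% DMSO. Phenobarbital 1mM induction control. UGT1A6 mRNA by TaqMan qRT-PCR; gain/loss fit vs DMSO.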

AC50, active:
COc1cccc(-c2ccc(/C=C\CN3CCCCCC3)cc2Cl)c1 80.4 µM
Fc1ccccc1[C@@H](F)COC1CCC(Nc2ncnc3[nH]ncc23)CC1 (stereo not given in full) 50 µM
CNS(=O)(=O)c1cc(C(=O)N2CCC(CCN3C4CCC3CC(n3c(C)nc5ccccc53)C4)(c3cccc(F)c3)CC2)c(Cl)cc1F (stereo not given) 50 µM
CN(C)c1ccc(Cc2ccc(N(C)C)cc2)cc1 85.6 µM
COc1ccc2sc(C(=O)Nc3nnn[nH]3)c(OC(C)C)c2c1 50 µM
CCc1cc(SCc2sc(-c3ccc(C(F)(F)F)cc3)nc2CN2CCN(c3ccc(OC)cc3)CC2)ccc1OCC(=O)O 7.77 µM
CCOc1cccc(-n2cc(C(=O)N3CCN(c4cc(C(=O)O)c5ccccc5c4)CC3)nc2-c2ccc(C)cc2)c1 75.1 µM

outcome, inactive:
CC[C@H]1CC[C@H](NCc2cc3c(cc2OC)[C@H]2C[C@H]2C(=O)N3C)[C@H](c2ccccc2)N1
CCCCCCCCO
CNCc1ccc(NC(=O)c2c[nH]c3c2C(=O)CCC3)cc1
O=c1[nH]c2ccc(S(=O)CCN3CCC(Cc4ccc(F)cc4)CC3)cc2o1 (stereo not given)
CCOC(=O)c1ccc(C2CCC(NC[C@H](O)COc3ccc(O)c(NS(C)(=O)=O)c3)CC2)cc1 (stereo not given in full)
CCN(C(=O)c1cc(C)cc(OC[C@H](C)Nc2ccncc2)c1)C(C)C
Cc1ccc(O)cc1
CC(C)CCO
CCCCC(CC)COC(=O)CCCCCCCCC(=O)OCC(CC)CCCC (stereo not given)
CCNc1ccccc1
CCn1nc(Cc2ccccc2)cc1C1CCN(C[C@H]2C[C@H](N(C)[C@@H](C(=O)O)C(C)C)C[C@@H]2c2cccc(F)c2)CC1
CC(C)CCCCCCOC(=O)c1ccc(C(=O)OCCCCCCC(C)C)c(C(=O)OCCCCCCC(C)C)c1
CC(C)=CCC/C(C)=C/CO
CC(=O)c1ccc2c(c1)[C@H](NC(=O)c1ccc(F)cc1)[C@@H](O)C(C)(C)O2
O=C(O)CCN(C1(C(=O)NO)CCCC1)S(=O)(=O)c1ccc(Oc2ccc(F)cc2)cc1
Cc1ccc(N)cc1O
CCCC(=O)OCC
CC1=CC(=O)CC(C)(C)C1
COC(=O)CC(=O)OC
CCCCC(CC)COC(=O)c1ccc(C(=O)OCC(CC)CCCC)cc1 (stereo not given)
Cc1c(-c2cccnc2)c2ccccc2n1CCCCC(=O)O
CCOC(=O)COc1ccc2c(c1)CC(NCC(O)c1cccc(Cl)c1)CC2 (stereo not given)
COCCOc1cc2cc(C(=O)NC3CCN(C(C)C)CC3)n(CC(=O)Nc3ccc(Cl)cn3)c2cn1
